A selection: hits, their analogues and other compounds. The true share with any hit is near 3.8%.
Mtb FBA inh – Mtb fructose-bisphosphate aldolase inhibition. inhibition, % at 1 µM. P9WQA3. AID 588726. purified M. tuberculosis FBA, fluorescence read-out. 2.3% of 360,000 active
Target sequence (P9WQA3 whole entry, looked up): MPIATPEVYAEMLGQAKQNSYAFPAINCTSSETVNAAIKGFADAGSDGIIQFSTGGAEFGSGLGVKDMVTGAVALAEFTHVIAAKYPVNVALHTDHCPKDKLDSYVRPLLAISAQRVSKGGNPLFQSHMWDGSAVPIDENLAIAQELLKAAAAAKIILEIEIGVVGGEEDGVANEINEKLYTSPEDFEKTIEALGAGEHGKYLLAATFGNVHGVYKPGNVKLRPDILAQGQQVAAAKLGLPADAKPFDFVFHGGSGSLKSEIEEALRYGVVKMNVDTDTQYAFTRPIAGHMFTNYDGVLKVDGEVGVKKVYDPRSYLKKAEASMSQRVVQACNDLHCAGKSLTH
Mtb hypoxia rep – inhibitors of hypoxia-regulated fluorescent reporter in Mycobacterium tuberculosis. M. tuberculosis hypoxia-regulated fluorescent reporter, fluorescence. fluorescence inhibition, % (test concentration not listed). 0.1% of 300,000 active. AID 1159583; in the data active means fluorescence inhibition mostly above about 23%, no sharp cut-off; inactive means mostly below about 17%
GDH-TPI counter-1 – counter-screen for M. tuberculosis FBA inhibitors: GDH-TPI coupled enzymes. GDH-TPI coupled enzyme counterscreen, NADH absorbance. inhibition, % at 4.8 µM. 1.2% of 360,000 active. AID 588335; in the data active means inhibition above about 30%
PrP 5UTR inh – inhibition of PrP 5' UTR reporter expression; cell-based PrP 5' UTR mRNA reporter, plate reader; inhibition, % (test concentration not listed); 0.35% of 340,000 active; AID 488862; in the data active means inhibition above about 52%
Yp Topo-I inh – Y. pestis Topo-I inhibition via cleavage products; activity, % at 10 µM; Y. pestis Topo-I cleavage product accumulation, plate reader; 0.064% of 360,000 active; in the data active means activity above about 50%, passing the limit was not always enough
PrPC TRFRET – reduces human prion protein on the cell surface. cell surface PrPC, TR-FRET read-out. inhibition, % at 13.8 µM. P04156. 0.43% of 370,000 active; in the data active means inhibition above about 24%
Mtb FBA confirm – confirmation of M. tuberculosis fructose-bisphosphate aldolase inhibitors; shares compounds with Mtb FBA inh; purified M. tuberculosis FBA, fluorescence read-out; inhibition, % at 1 µM; 78% of 5,600 active
GDH-TPI counter-2 – inhibits GDH-TPI coupling enzymes, flagging Mtb FBA hits; shares compounds with Mtb FBA inh; GDH-TPI coupled enzyme counterscreen, fluorescence; inhibition, % at 1 µM; 81% of 5,600 active; in the data active means inhibition above about 10%
GDH-TPI dose – inhibits GDH-TPI coupling enzymes in dose response. shares compounds with Mtb FBA inh. GDH-TPI coupled enzyme assay, fluorescence, artifact counterscreen. IC50, µM. 79% of 170 active. AID 652145; call rule not given here
Of the large screens only hits and unclear results are named; the others gave an inactive call (follow-up assays come after a bar, where shown). Unless noted, no stated cut-off is given here; in the data, active means inhibition above about 27%; inactive means the rest.

COc1ccc2[nH]c3c(=O)n(N)c(=O)[nH]c3c2c1	Mtb FBA inh 107 | Mtb FBA confirm 33 | GDH-TPI counter-2 31
Cc1cccc(C)c1NC(=S)Nc1ccccc1C(=O)NCc1ccco1	Mtb FBA inh 38.5 (no result: Mtb hypoxia rep) | Mtb FBA confirm inactive | GDH-TPI counter-2 inactive | GDH-TPI dose inactive
O=C1C(=Cc2cccs2)N=C(c2cccs2)N1Nc1ccccc1	none (no result: Mtb FBA inh, GDH-TPI counter-1, PrP 5UTR inh, Yp Topo-I inh, PrPC TRFRET)
CCOC(=O)c1[nH]c2cc(OC)c(OC)cc2c1NC(=O)CN(C)C1CCCCC1	Mtb FBA inh 33, GDH-TPI counter-1 40 | Mtb FBA confirm inactive | GDH-TPI counter-2 inactive
O=C(Nc1ccc(S(=O)(=O)Nc2nccs2)cc1)c1nn(-c2ccc(F)cc2)ccc1=O	none
COCCCNC(=O)c1ccc(CS(=O)(=O)c2ccc(OC)cc2)o1	none (no result: Mtb hypoxia rep)
CCOC(=O)C(=CC=C1Sc2cc(OCC)c(OCC)cc2N1CC)C(C)=O	none (no result: Mtb FBA inh, GDH-TPI counter-1, PrP 5UTR inh, Yp Topo-I inh, PrPC TRFRET)
COc1c2c(cc3oc(=O)ccc13)OC(C)(C)C=C2	none (no result: Mtb hypoxia rep)
CN(C)c1ccc(-c2ccnc3c2CC(C)(C(=O)NCc2ccncc2)O3)cc1 (stereo unspecified)	Mtb FBA inh 60, GDH-TPI counter-1 34 (no result: Mtb hypoxia rep, PrP 5UTR inh) | Mtb FBA confirm 178 | GDH-TPI counter-2 145
COc1ccc2oc(C(=O)OCC(=O)N(C)C3CCCCC3)c(C)c2c1	Mtb FBA inh 38 (no result: Mtb hypoxia rep) | Mtb FBA confirm inactive | GDH-TPI counter-2 inactive
CN1c2ccccc2N(C)C1(C)c1cccc2ccccc12	none (not shown: Mtb hypoxia rep)
Cc1c(OCC(=O)NC(Cc2c[nH]c3ccc(O)cc23)C(=O)O)ccc2c3c(c(=O)oc12)CCC3 (stereo unspecified)	none
CCCOC(=O)C1=C(C)NC2=C(C(=O)CC(C)(C)C2)C1c1cccnc1 (stereo unspecified)	Mtb FBA inh 36 | Mtb FBA confirm active | GDH-TPI counter-2 active
CCOC(=O)c1[nH]c2cc(OC)c(OC)cc2c1NC(=O)CCN1CCSCC1	Mtb FBA inh 107 | Mtb FBA confirm 126 | GDH-TPI counter-2 115
N=c1c(C(=O)NCC2CCCO2)cc2c(=O)n3ccccc3nc2n1Cc1ccco1 (stereo unspecified)	Mtb FBA inh 28 | Mtb FBA confirm active | GDH-TPI counter-2 192
Cc1cc(OCC(=O)NCCN2CCOCC2)c2c(C)c(C)c(=O)oc2c1	Mtb FBA inh 52 | Mtb FBA confirm inactive | GDH-TPI counter-2 inactive
O=C(NCc1cccnc1)c1ccc(-c2ccc(Cl)cc2)o1	Mtb FBA inh 28.6 | Mtb FBA confirm 113.4 | GDH-TPI counter-2 103.5
CN(C)c1ccc(-c2ccnc3c2CC(C)(C(=O)NCc2cccc(Cl)c2)O3)cc1 (stereo unspecified)	Mtb FBA inh 62 (no result: Mtb hypoxia rep, PrP 5UTR inh) | Mtb FBA confirm 58 | GDH-TPI counter-2 39
COCCN1CC(O)=C(c2nc3ccccc3c(=O)[nH]2)C1=N	Mtb FBA inh 45.6 (no result: Mtb hypoxia rep) | GDH-TPI counter-2 active
CC(=NNc1ccc(Cl)c(C(=O)O)c1)c1ccc(N2CCOCC2)cc1	none (no result: Mtb FBA inh, GDH-TPI counter-1, PrP 5UTR inh, Yp Topo-I inh, PrPC TRFRET)
CSCCC(NC(=O)c1ccc(Cl)cc1)C(=O)O (stereo unspecified)	none
CC(=O)C[C@H](O)CC(=O)[C@H]1OC(=O)CCCCCc2ccccc21	none
O=C(NN=C1CCCC1)c1ccccc1[N+](=O)[O-]	none
CC1(C)Cc2nc(Cl)c(C(N)=O)cc2CO1	none
O=C(CCc1ccccc1)NNC(=O)c1cc(Cl)ccc1O	Mtb FBA inh 35 | Mtb FBA confirm inactive | GDH-TPI counter-2 inactive
O=C(NCCNCCO)C1(C(F)(F)F)CC(=CCCO)CCCO1 (stereo unspecified)	none (no result: Mtb FBA inh, GDH-TPI counter-1, PrP 5UTR inh, Yp Topo-I inh, PrPC TRFRET)
CCN(CC)CCCNC(=O)CCC(=O)Nc1ccc2nc(N3CCC(C)CC3)cc(C)c2c1	Mtb FBA inh 65 (no result: PrP 5UTR inh) | Mtb FBA confirm inactive | GDH-TPI counter-2 inactive | GDH-TPI dose 1.3
COc1ccc(Oc2nc3c(C)cccn3c(=O)c2/C=C(\C#N)C(N)=O)cc1	none
BrC(C=NNc1nc(N2CCOCC2)nc(N2CCOCC2)n1)=Cc1ccccc1	none (no result: Mtb FBA inh, GDH-TPI counter-1, PrP 5UTR inh, Yp Topo-I inh, PrPC TRFRET)
CC(C)(C)OC(=O)NN=Cc1ccc([N+](=O)[O-])s1	none (no result: Mtb FBA inh, GDH-TPI counter-1, PrP 5UTR inh, Yp Topo-I inh, PrPC TRFRET)
COc1ccccc1C=NN1C(=O)c2cccc3cccc(c23)C1=O	none (no result: Mtb FBA inh, GDH-TPI counter-1, PrP 5UTR inh, Yp Topo-I inh, PrPC TRFRET)
O=C(Nc1ccon1)c1cnc2sccn2c1=O	Mtb FBA inh 28, GDH-TPI counter-1 31 | Mtb FBA confirm inactive | GDH-TPI counter-2 inactive | GDH-TPI dose inactive
O=C(NN=Cc1ccc(N2CCOCC2)cc1)c1ccc(O)cc1	none (no result: Mtb FBA inh, GDH-TPI counter-1, PrP 5UTR inh, Yp Topo-I inh, PrPC TRFRET)
Cc1cc(C)c2nc(-c3ccccn3)cc(C(=O)NCCc3ccc(S(N)(=O)=O)cc3)c2c1	Mtb FBA inh 39 | Mtb FBA confirm 164 | GDH-TPI counter-2 133
Cc1ccc(NS(=O)(=O)Cc2ccccc2)nc1	Mtb FBA inh 60.2 | Mtb FBA confirm 170.6 | GDH-TPI counter-2 141.7
CC1(C)Oc2cc3oc(=O)ccc3c3c2C2C1CCC(C)(O3)C2O (stereo unspecified)	Mtb FBA inh 29 (no result: Mtb hypoxia rep, PrP 5UTR inh) | Mtb FBA confirm 154 | GDH-TPI counter-2 121
O=C(c1c[nH]c2ccc(S(=O)(=O)N3CCC4(CC3)OCCO4)cc2c1=O)N1CCC2(CC1)OCCO2	Mtb FBA inh 34 | Mtb FBA confirm 46 | GDH-TPI counter-2 44
Cc1ccsc1C=NN1CCN(Cc2ccccc2)CC1	none (no result: Mtb FBA inh, GDH-TPI counter-1, PrP 5UTR inh, Yp Topo-I inh, PrPC TRFRET)
COC(=O)c1ccc2nc(C)cc(Nc3ccc(N(C)C)cc3)c2c1	none (not shown: Mtb hypoxia rep)
Cc1ccccc1NC(=O)CNc1ccccc1C(=O)NCc1ccco1	Mtb FBA inh 48.1 (no result: Mtb hypoxia rep) | Mtb FBA confirm 166.2 | GDH-TPI counter-2 143.3
CCCCC1CNC(=S)N1CCc1cccc2ccccc12 (stereo unspecified)	none (no result: Mtb FBA inh, GDH-TPI counter-1, PrP 5UTR inh, Yp Topo-I inh, PrPC TRFRET)
Cc1c(O)ccc2c(CC(=O)N[C@@H](Cc3c[nH]c4ccccc34)C(=O)O)cc(=O)oc12	Mtb FBA inh 38 | Mtb FBA confirm 89 | GDH-TPI counter-2 62
CN(CC(=O)Nc1ccc(F)cc1)C(=O)c1cc(-c2ccco2)nc2ccccc12	Mtb FBA inh 30.0 | Mtb FBA confirm active | GDH-TPI counter-2 active
O=C(NCc1cccnc1)c1ccc(-c2cc3ccccc3oc2=O)cc1	Mtb FBA inh 53.6 | Mtb FBA confirm inactive | GDH-TPI counter-2 inactive
Fc1cccc2sc(Nc3nc4cc5c(cc4s3)OCO5)nc12	Mtb FBA inh 35 | Mtb FBA confirm 128 | GDH-TPI counter-2 93
O=C(/C=C\c1ccccc1)NCC(=O)N/N=C/c1ccc(O)cc1O	none (no result: Mtb hypoxia rep, PrPC TRFRET)
Cc1ccc(C=NNC(=O)CNC(=O)c2ccc(C)c([N+](=O)[O-])c2)o1	none (no result: Mtb FBA inh, GDH-TPI counter-1, PrP 5UTR inh, Yp Topo-I inh, PrPC TRFRET)
OCc1ccccc1-c1nc(NCC2CC2)nc2ccsc12	Mtb FBA inh 71.6 (no result: Mtb hypoxia rep, PrP 5UTR inh) | Mtb FBA confirm 63.1 | GDH-TPI counter-2 55.1
Nc1nonc1-n1nnc(C(=O)NN=Cc2ccccc2Cl)c1CN1CCOCC1	none (no result: Mtb FBA inh, GDH-TPI counter-1, PrP 5UTR inh, Yp Topo-I inh, PrPC TRFRET)
